This is part of a sample that, as a whole, favours compounds with a hit. Of some 79,000 tested, about 15% had one in any assay. Values without a mark were called inactive. Calls of active or inactive are those of the source. Rule as the data show it: active = growth inhibition above about 70%; inactive = the rest.

One test is described as follows: NCI Yeast Anticancer Drug Screen. Data for the cln2 rad14 strain (AID 165).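 Also: 0% = growth equal to vehicle treated cultures.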 As to conditions: S. cerevisiae cln2 rad14 strain, at 50.0 µM (retest, dose inferred, filed as 5.0), hits give high values. The method in brief: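 Readout is yeast growth inhibition versus vehicle-treated controls, using a strain with cln2 and rad14 alterations exposed to compound.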
Consider `COC(OC)(c1ccccc1)C(Br)Br`, for which the growth inhibition is 41%.

With `Cc1ccc(S(=O)(=O)OCCc2ccc(Cl)cc2)cc1`, the growth inhibition is -20%.

For `O=C(CC(=O)c1ccncc1)c1ccccc1`, the growth inhibition was 96% (active).

In the case of `CCN1CCC(O)(/C=C/c2ccccc2)C(C(=O)/C=C/c2ccccc2)C1` (stereo not given), the growth inhibition was 74% (active).

For the compound `O=C(O)c1cc(Br)ccc1OCc1ccc(Cl)cc1`, the growth inhibition was 27%.

On to `Cc1ccc(C2COc3cc(O)c(O)cc3C2)cc1` (stereo not given), for which the growth inhibition was 99% (active).

Turning to `COC(=O)c1c2oc3c(C(=O)OC)cccc3nc-2cc(N)c1=O`, the growth inhibition was -2%.

Regarding `CC(=O)NCCN(C)C`, the growth inhibition was -3%.

Take `N=c1scc(-c2ccccc2)n1/N=C/c1cccnc1`: the growth inhibition was 95% (active).

Regarding `C(=C/c1ccccc1)/C=N/Nc1ccccc1`, the growth inhibition was -64%.

As to `OC(Cc1ccc(Br)cc1)CN1CCC(c2ccccc2)CC1` (stereo not given), the growth inhibition was 87% (active).

Consider `O=C1C(Cl)=C(Nc2ccc(S(=O)(=O)O)cc2)C(=O)c2ccccc21`, for which the growth inhibition was 99% (active).

Regarding `CC1(CO)CCCC2(C)C3=C(CCCC3)CCC12` (stereo not given), the growth inhibition was 95% (active).

In the case of `Cc1cc2nc(CC(=O)c3ccc4ccccc4c3)c(=O)[nH]c2cc1C`, the growth inhibition is -33%.

For `CN(CCO)CCn1cnc2c1c(=O)n(C)c(=O)n2C`, the growth inhibition is -12%.

Turning to `O=C1c2ccccc2CC(Br)c2ccccc21` (stereo not given), the growth inhibition is 80% (active).

As for `Cc1cccc2c(CBr)cc(=O)[nH]c12`, the growth inhibition was 61%.

For `CC(=O)CC1CCC(=O)/C=C/C(=O)OC(CC(C)=O)CCC(=O)/C=C/C(=O)O1` (stereo not given), the growth inhibition is 27%.

As for `CCN(CC)CC(O)c1c(-c2ccccc2)c(-c2ccccc2)c2n1CCC2` (stereo not given), the growth inhibition was 17%.

Regarding `CC1(C)CC[C@]2(C(=O)O)[C@H](O)C[C@]3(C)C(=CC[C@@H]4[C@@]5(C)CC[C@H](OC6OCC(O)C(O)C6OC6OCC(O)C(O)C6OC6OCC(O)C(O)C6O)C(C)(C)[C@@H]5CC[C@]43C)[C@@H]2C1` (stereo not given in full), the growth inhibition is 100% (active).

Turning to `Cc1ccc(NC(=O)/C(CC(=O)c2sc(Nc3ccc(Cl)c(Cl)c3)nc2C)=N\Nc2ccc([N+](=O)[O-])cc2[N+](=O)[O-])c(C)c1`, the growth inhibition was 98% (active).

Turning to `CC(=O)N=C1N(/C=C2\C(=O)Oc3ccccc3C2=O)C(=O)/C(=C/c2ccc(Cl)cc2Cl)N1C`, the growth inhibition was 91% (active).

With `COC1OC2COC(c3ccccc3)OC2C(NC(=S)SCc2ccccc2)C1O` (stereo not given), the growth inhibition was 98% (active).

`O=C(CCN1CCCCC1)N1CCc2c([nH]c3ccccc23)C1c1cccnc1` (stereo not given): the growth inhibition was 22%.

With `Cc1ccc(Sc2ccc(C)cc2[N+](=O)[O-])c([N+](=O)[O-])c1`, the growth inhibition was 37%.

As for `O=c1c2cc3ccccc3cc2c(=O)n2n1CC=CC2`, the growth inhibition is 10%.

For the compound `ClC(Cl)=C1C(=C(Cl)Cl)C(Cl)(Cl)C1(Cl)Cl`, the growth inhibition is 97% (active).

On to `Cc1c(C(=O)N(CCO)CCO)[n+](=O)c2ccccc2n1[O-]`, for which the growth inhibition was 2%.

For `CN(C)c1cc(N(C)C)c2cc(-c3ccccc3)sc2n1`, the growth inhibition was 82% (active).

With `O=C(Nc1ccccc1O)/C(Cl)=C/Cl`, the growth inhibition is 95% (active).

As to `Cc1ccccc1SCc1nc2ccccc2c(C)[n+]1[O-]`, the growth inhibition is 44%.

For the compound `Oc1ccc2c(ccc3ccccc32)c1`, the growth inhibition is 99% (active).

Consider `O=C1c2ccccc2C(=O)N1C(=NCc1ccccc1)c1ccccc1`, for which the growth inhibition is 64%.

Turning to `Cc1cc(Cl)cc2c1OCN(C)C2`, the growth inhibition is 96% (active).

For the compound `CC(C)C(=O)/C=C/c1ccc(Cl)cc1Cl`, the growth inhibition is 36%.

As to `CC(C)C(=O)c1ccc([N+](=O)[O-])o1`, the growth inhibition is 99% (active).

Regarding `CSc1c(S(C)=O)c2ccccc2n1C` (stereo not given), the growth inhibition is 17%.

As to `O=C(CCCCN1CCN2c3ccccc3CCC2C1)c1ccccc1` (stereo not given), the growth inhibition was 39%.

Consider `COC(=O)c1ccc(C)cc1CC1Cc2cc(C)ccc2C1=O` (stereo not given), for which the growth inhibition is 53%.

In the case of `Cc1cc(Nc2ccc(N=Nc3ccc(O)c4ncccc34)cc2)nc(C)n1`, the growth inhibition is 6%.

The same test, now with this note: S. cerevisiae cln2 rad14 strain, at 50.0 µM, hits give high values.
Turning to `COC(OC)(c1ccccc1)C(Br)Br`, the growth inhibition is 90.4% (active).

In the case of `Cc1ccc(S(=O)(=O)OCCc2ccc(Cl)cc2)cc1`, the growth inhibition was -16.5%.

On to `O=C(CC(=O)c1ccncc1)c1ccccc1`, for which the growth inhibition was 93.8% (active).

Regarding `CCN1CCC(O)(/C=C/c2ccccc2)C(C(=O)/C=C/c2ccccc2)C1` (stereo not given), the growth inhibition is 85.1% (active).

Consider `O=C(O)c1cc(Br)ccc1OCc1ccc(Cl)cc1`, for which the growth inhibition was 79.4% (active).

For `Cc1ccc(C2COc3cc(O)c(O)cc3C2)cc1` (stereo not given), the growth inhibition is 96.2% (active).

Regarding `COC(=O)c1c2oc3c(C(=O)OC)cccc3nc-2cc(N)c1=O`, the growth inhibition is -46.5%.

With `CC(=O)NCCN(C)C`, the growth inhibition was 85.7% (active).

Take `N=c1scc(-c2ccccc2)n1/N=C/c1cccnc1`: the growth inhibition is 96.2% (active).

As for `C(=C/c1ccccc1)/C=N/Nc1ccccc1`, the growth inhibition was -9%.

Regarding `OC(Cc1ccc(Br)cc1)CN1CCC(c2ccccc2)CC1` (stereo not given), the growth inhibition is 78.9% (active).

Take `O=C1C(Cl)=C(Nc2ccc(S(=O)(=O)O)cc2)C(=O)c2ccccc21`: the growth inhibition is 99.3% (active).

Consider `CC1(CO)CCCC2(C)C3=C(CCCC3)CCC12` (stereo not given), for which the growth inhibition is 10.1%.

For the compound `Cc1cc2nc(CC(=O)c3ccc4ccccc4c3)c(=O)[nH]c2cc1C`, the growth inhibition was 80.9% (active).

Regarding `CN(CCO)CCn1cnc2c1c(=O)n(C)c(=O)n2C`, the growth inhibition was -21.8%.

On to `O=C1c2ccccc2CC(Br)c2ccccc21` (stereo not given), for which the growth inhibition was 1.7%.

On to `Cc1cccc2c(CBr)cc(=O)[nH]c12`, for which the growth inhibition was 91.5% (active).

Consider `CC(=O)CC1CCC(=O)/C=C/C(=O)OC(CC(C)=O)CCC(=O)/C=C/C(=O)O1` (stereo not given), for which the growth inhibition was 23.1%.

On to `CCN(CC)CC(O)c1c(-c2ccccc2)c(-c2ccccc2)c2n1CCC2` (stereo not given), for which the growth inhibition is -4.75%.

On to `CC1(C)CC[C@]2(C(=O)O)[C@H](O)C[C@]3(C)C(=CC[C@@H]4[C@@]5(C)CC[C@H](OC6OCC(O)C(O)C6OC6OCC(O)C(O)C6OC6OCC(O)C(O)C6O)C(C)(C)[C@@H]5CC[C@]43C)[C@@H]2C1` (stereo not given in full), for which the growth inhibition was 54%.

Take `Cc1ccc(NC(=O)/C(CC(=O)c2sc(Nc3ccc(Cl)c(Cl)c3)nc2C)=N\Nc2ccc([N+](=O)[O-])cc2[N+](=O)[O-])c(C)c1`: the growth inhibition is 97.1% (active).

Turning to `CC(=O)N=C1N(/C=C2\C(=O)Oc3ccccc3C2=O)C(=O)/C(=C/c2ccc(Cl)cc2Cl)N1C`, the growth inhibition is 89.8% (active).

As for `COC1OC2COC(c3ccccc3)OC2C(NC(=S)SCc2ccccc2)C1O` (stereo not given), the growth inhibition is 99.5% (active).

Take `O=C(CCN1CCCCC1)N1CCc2c([nH]c3ccccc23)C1c1cccnc1` (stereo not given): the growth inhibition is -6.8%.

For `Cc1ccc(Sc2ccc(C)cc2[N+](=O)[O-])c([N+](=O)[O-])c1`, the growth inhibition is 20.5%.

On to `O=c1c2cc3ccccc3cc2c(=O)n2n1CC=CC2`, for which the growth inhibition was 26.8%.

Take `ClC(Cl)=C1C(=C(Cl)Cl)C(Cl)(Cl)C1(Cl)Cl`: the growth inhibition was 92.7% (active).

Regarding `Cc1c(C(=O)N(CCO)CCO)[n+](=O)c2ccccc2n1[O-]`, the growth inhibition was 39%.

For `CN(C)c1cc(N(C)C)c2cc(-c3ccccc3)sc2n1`, the growth inhibition is 7.65%.

As to `O=C(Nc1ccccc1O)/C(Cl)=C/Cl`, the growth inhibition is 93.5% (active).

`Cc1ccccc1SCc1nc2ccccc2c(C)[n+]1[O-]`: the growth inhibition was 35%.

Take `Oc1ccc2c(ccc3ccccc32)c1`: the growth inhibition is 99% (active).

Take `O=C1c2ccccc2C(=O)N1C(=NCc1ccccc1)c1ccccc1`: the growth inhibition is 5.55%.

On to `Cc1cc(Cl)cc2c1OCN(C)C2`, for which the growth inhibition was 99.3% (active).

Take `CC(C)C(=O)/C=C/c1ccc(Cl)cc1Cl`: the growth inhibition is 52.5%.

Take `CC(C)C(=O)c1ccc([N+](=O)[O-])o1`: the growth inhibition was 97.3% (active).

As to `CSc1c(S(C)=O)c2ccccc2n1C` (stereo not given), the growth inhibition is -6.4%.

Consider `O=C(CCCCN1CCN2c3ccccc3CCC2C1)c1ccccc1` (stereo not given), for which the growth inhibition is 58.8%.

Turning to `COC(=O)c1ccc(C)cc1CC1Cc2cc(C)ccc2C1=O` (stereo not given), the growth inhibition is 71.8% (active).

As to `Cc1cc(Nc2ccc(N=Nc3ccc(O)c4ncccc34)cc2)nc(C)n1`, the growth inhibition is 23%.

The record behind these values is PubChem BioAssay (NCI).
